# Assay results from the supplement of paper PMC10338343.
# ± gives the standard deviation.
# System: MILI (PIWIL2) piRISC loaded with piRNA #1 (26 nt)
# Test: pre-steady-state target cleavage rate (min^-1); guide: piRNA #1 5'p-UGAGGUAGUAGGUUGUAUAGUAUCCA; MIWI and MILI are mouse PIWI proteins and EfPiwi is from a freshwater sponge; tags in brackets are library labels; higher = faster piRNA-guided slicing of the target
# Conditions: auxiliary factor: 500 nM mouse GTSF1
# Summary of the method: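 For Cleave-'n-Seq, a transcribed, DNA-blocked target RNA library […] met 1 nM active affinity-purified piRISC with one synthetic guide at 33 °C for 0–8 or 0–960 min in HEPES–potassium acetate buffer, with or without 500 nM GTSF1 partner protein. Uncleaved targets were sequenced and normalised to depth and weakly complementary targets, with three trials pooled and k3 capped at 0.0001 min^-1. A burst-and-steady-state fit supplied the pre-steady-state cleavage rate.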
# 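Note: 1 nM active piRISC with 0.1 nM target library at 33 °C single turnover.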
row,Sequence,pre-steady-state target cleavage rate
1,GGAGACCUAUGAAUACAACGUACUAGCUCA,0.0036 ± 0.0035
2,GGAGACCUAUCUAUACAAGCAACUACCUCA,0.00953 ± 0.0029
3,GGAGACCUAUGAUAUCACCUACUACCUCA,0.00625 ± 0.0026
4,GGAGUGGAUACUAUACAAGGAACUACCUCA,0.00353 ± 0.0018
5,GGAGACCUAUGAUAUGUUGGUAUACCUCA,< 0.0001
6,GGAGACCUAUCUAAAGAACCUACUACCUCA,0.0183 ± 0.0054
7,GGAGACCUAUGAUAUGUUGCUAGAUCCUCA,< 0.0001
8,GGAGACCUAUCUAUUCAACCUACUACCUCA,0.108 ± 0.015
9,GGAGACCUAUCUAUCACAACCUACUACCUCA,0.0519 ± 0.01
10,GGAGACCUUACUAUACAACCUAGAACCUCA,0.00842 ± 0.0033
11,GGAGACCUUACUAUACAUGGUACUACCUCA,0.00395 ± 0.0029
12,GGAGACCUUACAAUACAACCUACUAGCUCA,0.103 ± 0.013
13,GGAGACGAUACUAUUCAACCUACUUCCUCA,0.0306 ± 0.0097
14,GGAGACCAUACUAUUCAACCUACUACCACA,0.189 ± 0.023
15,GGAGACCUAUGUAUACAACCUACUGCCUCA,0.0511 ± 0.0081
16,GGAGACCUAUGAAUACAACCUACCACCUCA,0.00506 ± 0.0036
17,GGAGAGGAUACUAUACAACCUCUACCUCA,0.0184 ± 0.0033
18,GGAGACCUUACUAUACAACCUACUUACCUCA,0.158 ± 0.013
19,GGAGACCUAACUAUACAACCUACUUGCUCA,0.18 ± 0.062
20,GGAGACCUAACUAUAGUACCUACUACCUCA,0.122 ± 0.022

row,Sequence,pre-steady-state target cleavage rate
1,GGAGACCUAAGUAUACAACGUACUACCUCA,0.0111 ± 0.0021
2,GGAGACCUAUGAUAUGUACCUACUUGGAGA [g7:g13:cont:t1A],< 0.0001
3,GGAGACCUAUGAAUACAAGCUACUACCACA,0.0366 ± 0.0055
4,GGAGACCUAUGAUAUCAACCUAGUACCUGA,< 0.0001
5,GGAGACCUUACUAUACAACCUACUACGACA,0.119 ± 0.021
6,GGAGACCAUACUAUACAACCUACUGCCUCA,0.139 ± 0.015
7,GGAGACCUAUGUUUUCAACCUACUACCUCA,0.00894 ± 0.0025
8,GGAGAGGAUACUUAACAACCUACUACCUCA,0.163 ± 0.013
9,GGAGUGGAUACUUUAGAACCUACUACCUCA,0.116 ± 0.0096
10,GGAGAGGAUUCUAUACAACCUACUACCACA,0.113 ± 0.011
11,GGAGACCUAUGAUUAACAACCUACUACCUCA,0.00416 ± 0.0022
12,GGAGACCUAUCUAUACAACCAACUUCCUCA,0.00361 ± 0.0027
13,GGAGACCUAACUAUAGAUCCUACUACCUCA,0.203 ± 0.026
14,GGAGACCUAUGAUUACAACGUACUUCCUCA,0.00374 ± 0.0031
15,GGAGUGGAUACAAUAGAACCUACUACCUCA,0.163 ± 0.009
16,GGAGAGGAUACUAUACUACCUACUAGCUCA,0.0852 ± 0.013
17,GGAGACCUAUGAUUACAACCUACUCCCUCA,0.00393 ± 0.0029
18,GGAGACGAUACUAUAGAACCUACUACGUCA,0.0644 ± 0.013
19,GGAGUCGAUACUAUAGAACCUACUACCUCA,0.0641 ± 0.0083
20,GGAGACCUAUGUAUACAACCUAAUACCUCA,0.0196 ± 0.0049
